Laboratory results as given in PubChem BioAssay.
This is one part of the list. Calls of active or inactive are those of the source.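 The calls were made as follows, unless noted: active = mean inhibition over three repeats above about 26% taken from the earlier screen (limit read from the data); inactive = the rest.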

How the values were obtained:
[1] = test system: TLR4-MyD88 interaction (human), BLA complementation; test: TLR4-MyD88 association inhibitors, retest, confirmation, cell-based, HeLa CL3-4, BLA complementation, FRET ratio (AID 941;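 active = mean inhibition across three repeat runs above about 25% carried over from the earlier screen, limit read from the data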;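 also: plate controls were DMSO only for no effect and clavulanic acid blocking BLA at full dose for full effect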); settings: CCF4 FRET ratio, at 8.4 µM, stronger effect = higher value
[2] = inhibitors of full-length beta-lactamase reporter, confirmation, artefact control for TLR4-MyD88 binding inhibitor project, cell-based, HeLa, full-length BLA, CCF4 FRET ratio (AID 1237); settings: at 8.4 µM, stronger effect = higher value;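 also: HeLa cells stably expressing beta-lactamase reporter as counterscreen for TLR4-MyD88 inhibitors; 0% = DMSO and 100% = clavulanic acid full inhibition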
[3] = target: Protein-arginine deiminase type-4 (Homo sapiens) (UniProt Q9UM07); test: human PAD4 inhibitors, confirmation, biochemical, fluorescence polarization (AID 488796;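 active = mean inhibition across replicates above the hit cutoff set by the earlier primary screen, cut at about 15% in these data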;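 also: inhibitors block active-site labeling by the probe so polarization falls; 0% = PAD4 with probe and DMSO and 100% = probe without PAD4 enzyme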); settings: recombinant PAD4, RCA probe fluorescence polarization; at 6.36 µM; stronger effect = higher value
[4] = target: Serine protease HTRA1 (Homo sapiens) (UniProt Q92743); test: HTRA1 protease inhibitors, retest, confirmation, biochemical, fluorescence polarization (AID 540248;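 active = mean inhibition over three repeats above a set limit taken from the earlier primary screen, cut at about 37% in these data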;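 also: 0% = HTRA1 with DMSO and 100% = wells lacking HTRA1; inhibitors block probe binding so polarization drops and inhibition rises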); settings: recombinant HTRA1, FP-rhodamine activity-based probe, at 5.96 µM, stronger effect = higher value
[5] = StAR promoter reporter inhibitors, counter-screen for LRH-1 inverse agonist project, cell-based, luminescence, high throughput (AID 651611; in the data active = inhibition above about 28%); settings: StAR promoter luciferase reporter counterscreen, at 3.6 µM, stronger effect = higher value
[6] = target: Nuclear receptor subfamily 5 group A member 2 (Homo sapiens) (UniProt O00482); test: LRH-1 (NR5A2) inverse agonists, retest, confirmation, cell-based, luminescence (AID 651613; in the data active = inhibition above about 42%;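 also: HEK293T cells co-transfected with LRH-1 and StAR promoter luciferase reporter; 0% = vehicle wells and 100% = parental cells lacking receptor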); settings: cell-based LRH-1 luciferase reporter, inverse agonism; at 3.6 µM; stronger effect = higher value
[7] = target: Steroidogenic factor 1 (Homo sapiens) (UniProt Q13285); test: SF1 (NR5A1) inverse agonists, counter-screen for LRH-1 inverse agonist project, cell-based, luminescence, high throughput (AID 651614; in the data active = inhibition above about 44%;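 also: cells cotransfected with StAR promoter reporter and SF1 expression vector; 0% = vehicle on cells with receptor and 100% = vehicle on cells lacking receptor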); settings: cell-based SF1 luciferase reporter, at 3.6 µM, stronger effect = higher value
[8] = VP16 transactivation reporter inhibitors, counter-screen for LRH-1 inverse agonist project, cell-based, luminescence, high throughput (AID 651615; in the data active = inhibition above about 33%); settings: Gal4-VP16 luciferase reporter cells, at 3.6 µM, stronger effect = higher value
[9] = compounds interfering with TAMRA-BSA probe, counter-screen for TCR-CD3 interaction inhibitor project, biochemical, fluorescence, TAMRA-labeled BSA (AID 652035; in the data active = inhibition above about 23%;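 also: 0% = buffer low control and 100% = reference high control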); settings: TAMRA-labeled BSA probe fluorescence counterscreen; at 9.4 µM; stronger effect = higher value
[10] = test system: T-cell receptor (TCR)-CD3 interaction, human; test: TCR-CD3 interaction inhibitors, retest, confirmation, biochemical, fluorescence, TAMRA-labeled TCR probe (AID 652036; in the data active = inhibition above about 19%); settings: TAMRA-labeled TCR probe fluorescence binding assay; at 9.4 µM; stronger effect = higher value
[11] = target: (Lyso)-N-acylphosphatidylethanolamine lipase (Mus musculus) (UniProt Q8VD66); test: ABHD4 inhibitors, retest, confirmation, biochemical, fluorescence polarization, mouse (AID 720658;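 active = mean inhibition across replicates above the hit cutoff set in the primary screen, cut at about 30% in these data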;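 also: 0% = wild-type ABHD4 with DMSO and 100% = catalytically dead S159A mutant with DMSO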); settings: purified mABHD4, FP-Rh probe fluorescence polarization; at 8.92 µM; stronger effect = higher value
[12] = test system: HIV-1 integrase (multimerization); test: HIV-1 IN multimer formation enhancers, counter-screen for LEDGF/p75 integration inhibitor project, biochemical, TR-FRET (AID 1053131; in the data active = activation above about 8.9%); settings: TR-FRET HIV-1 integrase multimerization, at 7.7 µM, stronger effect = higher value
[13] = TR-FRET optical interference artefacts, confirmation, artefact control for LEDGF/p75-dependent integration inhibitor project, biochemical, HIV-1 IN multimerization (AID 1053135;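 active = inhibition above the mean over all tested compounds plus 3 SD, which no compound reached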;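 also: 0% = integrase with antibodies and DMSO and 100% = antibodies without integrase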); settings: TR-FRET optical interference counterscreen, at 7.7 µM, stronger effect = higher value
[14] = test system: HIV-1 integrase / human LEDGF/p75 complex; test: inhibitors of HIV-1 IN-LEDGF/p75 DNA integration, confirmation, biochemical, TR-FRET (AID 1053136; in the data active = inhibition above about 14%); settings: TR-FRET LEDGF/p75-dependent HIV-1 integration, at 3.7 µM, stronger effect = higher value
[15] = STAT1 signaling activators, confirmation, cell-based, HTS, luciferase reporter (AID 1262;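 active = activation above a set limit carried over from the earlier primary STAT1 screen, cut at about 140% in these data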;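 also: simple ratio to median IFN-gamma plus DMSO wells so 0% means no light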); settings: NIH 3T3 STAT1-luciferase reporter, IFN-gamma potentiation, luminescence; at 5.7 µM; stronger effect = higher value; 100% = IFN-gamma EC80 alone, no compound
[16] = NF-kB reporter activators, TNF-alpha stimulated, counter-screen for STAT1 activator project, cell-based, HEK293T, luciferase luminescence (AID 1306;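 active = activation above the mean of solvent-only control wells plus 3 SD, set per campaign, cut at about 130% in these data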;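 also: TNF-alpha given at a submaximal dose yielding about 80% of full reporter signal; values are well signal over median control so 100% means no change and 0% no light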); settings: at 5.7 µM, stronger effect = higher value, 100% = TNF-alpha with vehicle only
[17] = target: Signal transducer and activator of transcription 3 (Homo sapiens) (UniProt P40763); test: STAT3 reporter activation by STAT1 hits, confirmation, counter-screen for STAT1 activator project, U3A cells, luciferase, luminescence (AID 1316;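 active = activation above the solvent-only control well mean plus 3 SD, set per plate batch, cut at about 110% in these data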;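 also: 0% = no luminescence and 100% = median IL-6 plus DMSO wells; higher means more STAT3 reporter activation so hits are non-selective activators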); settings: IL-6, luminescence, at 5.7 µM, stronger effect = higher value, 100 = IL-6 alone, no compound effect, cells lack STAT1
[18] = target: Peroxisome proliferator-activated receptor gamma (Homo sapiens) (UniProt P37231); test: agonists of PPARgamma SRC-2 coactivator recruitment, confirmation, biochemical, HTS (AID 1297; in the data active = activation above about 22%;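 also: 0% = vehicle alone and 100% = reference agonist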); settings: biochemical SRC-2 recruitment by PPARgamma; at 8 µM; stronger effect = higher value
[19] = target: Peroxisome proliferator-activated receptor gamma (Homo sapiens) (UniProt P37231); test: PPARgamma agonists recruiting SRC-1 coactivator, confirmation, biochemical (AID 1300; in the data active = activation above about 20%;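 also: 0% = vehicle wells and 100% = reference agonist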); settings: PPARgamma–SRC-1 coactivator recruitment biochemical assay; at 8 µM; stronger effect = higher value
[20] = target: Peroxisome proliferator-activated receptor gamma (Homo sapiens) + Nuclear receptor coactivator 3 (Homo sapiens) (UniProt P37231+Q9Y6Q9); test: PPARgamma-driven SRC-3 coactivator recruitment agonists, confirmation, biochemical (AID 1301; in the data active = activation above about 24%;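 also: 0% = vehicle wells and 100% = reference agonist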); settings: biochemical PPARgamma-SRC-3 coactivator recruitment, agonist mode; at 8 µM; stronger effect = higher value
[21] = target: Insulin-degrading enzyme (Homo sapiens) (UniProt P14735); test: human IDE inhibitors in live cells, confirmation, fluorescence polarization, HEK cells, FAbetaB substrate (AID 435028;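 active = mean inhibition across triplicate wells above the cutoff set by the earlier primary insulin-degrading enzyme screen, cut at about 16% in these data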;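 also: 0% = DMSO wells and 100% = 60 µM reference IDE inhibitor Ii1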); settings: FAbetaB cleavage, at 5.59 µM, stronger effect = higher value
[22] = cytotoxicity in HEK cells, cytotoxicity control for IDE inhibitor project, cell-based, luminescence (AID 449730; in the data active = inhibition above about 22%;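 also: 0% = vehicle wells and 100% = reference cytotoxic drug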); settings: HEK293 cytotoxicity, ATP luminescence; at 5.59 µM; stronger effect = higher value
[23] = target: Receptor-interacting serine/threonine-protein kinase 2 (Homo sapiens) (UniProt O43353); test: NOD2-RIPK2 binding disruptors, retest, confirmation, fluorescence, CHO cells, BLA complementation, triplicate (AID 624370;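 active = mean inhibition across replicates above a set limit taken from the earlier primary screen, cut at about 21% in these data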;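 also: 0% = DMSO-only wells and the high end = clavulanate BLA-blocked wells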); settings: CCF4 FRET, at 4.98 µM, stronger effect = higher value
[24] = beta-lactamase reporter inhibitors in CHO cells, confirmation, artefact control for NOD2-RIPK2 interaction inhibitor project, cell-based, CHO-K1 CMV-bla, CCF4 FRET, fluorescence (AID 624371;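 active = mean inhibition above the low-control mean inhibition plus three low-control SD, cut at about 11% in these data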;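 also: 0% = DMSO only wells and 100% = clavulanate high control wells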); settings: CCF4 FRET ratio, counterscreen, at 4.98 µM, stronger effect = higher value
[25] = test system: Fam108b (Abhd17b) serine hydrolase [Mus musculus]; test: mouse Fam108b serine hydrolase inhibitors, confirmation, counter-screen for RBBP9 inhibitor project, biochemical, fluorescence polarization, triplicate (AID 1978;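 active = inhibition above a limit from the primary screen, the mean over all compounds plus 3 SD, cut at about 19% in these data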;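 also: 0% = median of active Fam108b wells and 100% = catalytically dead S170A mutant; inhibitors free the probe so polarization falls as inhibition rises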); settings: recombinant Fam108b, FP-Rh probe fluorescence polarization; at 9.51 µM; stronger effect = higher value
[26] = target: Toll-like receptor 9 (Homo sapiens) (UniProt Q9NR96); test: TLR9-MyD88 association inhibitors, retest, confirmation, cell-based, CHO, BLA complementation, fluorescence, triplicate (AID 540250;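 active = mean inhibition across three repeats above about 21% taken from the earlier screen, limit read from the data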;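 also: blue over green emission ratio reports constitutive TLR9 MyD88 association via BLA complementation; 0% = DMSO vehicle wells and 100% = clavulanate BLA inhibitor wells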); settings: CCF4 FRET ratio, at 4.98 µM, stronger effect = higher value
[27] = beta-lactamase reporter inhibitors in CHO cells, artefact control for TLR9-MyD88 binding inhibitor project, cell-based, fluorescence (AID 540251;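 active = mean inhibition above a 50% cutoff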;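 also: counterscreen of TLR9-MyD88 hits on CMV-driven BLA in CHO-K1 cells; 0% = DMSO alone and 100% = clavulanate blocking BLA; higher means less blue over green ratio so more BLA blockade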); settings: CHO-BLA cells, CCF4 FRET ratio, at 4.98 µM, stronger effect = higher value
[28] = CHO cell viability loss – luminescence, single concentration, cytotoxicity control for TLR9-MyD88 binding inhibitor project (AID 588336; in the data active = inhibition above about 11%); settings: TLR9-MyD88 CHO cells cytotoxicity, at 4.98 µM, stronger effect = higher value
[29] = target: Photoreceptor-specific nuclear receptor (Homo sapiens) (UniProt Q9Y5X4); test: NR2E3 agonist confirmation in cells, cell-based, luminescence, CHO-S two-hybrid (AID 624378;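 active = average inhibition above a cutoff equal to the mean inhibition of all tested compounds plus one SD, cut at about 70% in these data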;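 also: 0% = DMSO in NR2E3 cells and 100% = DMSO in cells lacking NR2E3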); settings: CHO-S mammalian two-hybrid NR2E3-NCOR, luciferase luminescence; at 3.98 µM; stronger effect = higher value
[30] = GAL4-VP16 reporter modulators, confirmation, counter-screen for NR2E3 agonist project, cell-based, luminescence, CHO-S, high throughput (AID 624379;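 active = mean inhibition above a cutoff equal to the average over all tested compounds plus one standard deviation, cut at about 70% in these data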;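 also: luciferase from a UAS reporter driven by GAL4-VP16 transactivation; 0% = DMSO with VP16-transfected cells and 100% = DMSO with cells lacking VP16; higher means less reporter light so more repression of VP16 activity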); settings: CHO-S GAL4-VP16 luciferase reporter, at 3.98 µM, stronger effect = higher value
[31] = growth loss of phage-infected RecBCD+ E. coli, confirmation, RecBCD inhibitor project, absorbance, E. coli V66, T4 gene 2 phage (AID 651982;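 active = mean inhibition over triplicates exceeding the hit threshold derived in the original primary screen, cut at about 11% in these data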); settings: E. coli V66 + T4 2- phage, growth OD; at 11.9 µM; stronger effect = higher value
[32] = E. coli viability inhibition, counter-screen for RecBCD inhibitor project, absorbance, high throughput (AID 651983; in the data active = inhibition above about 20%;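 also: E. coli strain V66 grown with compound alone and no phage infection; 0% = bacteria with DMSO vehicle only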); settings: absorbance (OD) growth, at 11.9 µM, stronger effect = higher value
[33] = growth loss of phage-infected AddAB-carrying E. coli, confirmation, counter-screen for RecBCD inhibitor project, absorbance, E. coli V3065, T4 phage (AID 651984;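 active = mean inhibition above the solvent-only control wells' mean plus 3 SD, cut at about 22% in these data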;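 also: higher means less bacterial growth from phage killing when AddAB is blocked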); settings: E. coli expressing H. pylori AddAB + T4 phage, OD growth; at 11.9 µM; stronger effect = higher value; gene 2 mutant T4, recBCD-deleted host
[34] = Gal4-VP16 luciferase reporter inhibitors, counter-screen for COUP-TFII antagonist project, cell-based, luminescence, HEK293 (AID 687007; in the data active = inhibition above about 13%); settings: at 8.5 µM, stronger effect = higher value
[35] = target: COUP transcription factor 2 (Homo sapiens) (UniProt P24468); test: NR2F2 transcriptional activity inhibitors, confirmation, cell-based, luciferase reporter, HEK293, triplicate (AID 687008;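 active = mean inhibition over three repeats above a set limit taken from the earlier primary screen, cut at about 38% in these data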;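 also: 100% = cells given the luciferase reporter alone without the COUP-TF2 vector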); settings: HEK293 NGFI-A luciferase reporter, luminescence; at 8.5 µM; stronger effect = higher value

Chain of Peroxisome proliferator-activated receptor gamma (Homo sapiens) (P37231 whole entry, looked up): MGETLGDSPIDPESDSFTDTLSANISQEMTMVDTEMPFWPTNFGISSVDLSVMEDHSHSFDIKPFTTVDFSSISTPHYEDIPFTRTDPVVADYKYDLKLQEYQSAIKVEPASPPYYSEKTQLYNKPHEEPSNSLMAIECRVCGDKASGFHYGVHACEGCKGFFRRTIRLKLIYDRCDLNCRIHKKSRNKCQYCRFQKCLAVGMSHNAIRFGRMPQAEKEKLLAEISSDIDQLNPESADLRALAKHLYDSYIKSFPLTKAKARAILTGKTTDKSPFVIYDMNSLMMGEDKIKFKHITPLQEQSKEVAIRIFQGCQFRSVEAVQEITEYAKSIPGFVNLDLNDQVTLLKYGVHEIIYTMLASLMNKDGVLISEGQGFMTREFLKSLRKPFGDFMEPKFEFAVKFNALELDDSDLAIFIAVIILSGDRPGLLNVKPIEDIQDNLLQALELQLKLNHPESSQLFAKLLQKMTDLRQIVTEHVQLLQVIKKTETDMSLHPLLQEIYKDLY
Chain of Toll-like receptor 9 (Homo sapiens) (Q9NR96 whole entry, looked up): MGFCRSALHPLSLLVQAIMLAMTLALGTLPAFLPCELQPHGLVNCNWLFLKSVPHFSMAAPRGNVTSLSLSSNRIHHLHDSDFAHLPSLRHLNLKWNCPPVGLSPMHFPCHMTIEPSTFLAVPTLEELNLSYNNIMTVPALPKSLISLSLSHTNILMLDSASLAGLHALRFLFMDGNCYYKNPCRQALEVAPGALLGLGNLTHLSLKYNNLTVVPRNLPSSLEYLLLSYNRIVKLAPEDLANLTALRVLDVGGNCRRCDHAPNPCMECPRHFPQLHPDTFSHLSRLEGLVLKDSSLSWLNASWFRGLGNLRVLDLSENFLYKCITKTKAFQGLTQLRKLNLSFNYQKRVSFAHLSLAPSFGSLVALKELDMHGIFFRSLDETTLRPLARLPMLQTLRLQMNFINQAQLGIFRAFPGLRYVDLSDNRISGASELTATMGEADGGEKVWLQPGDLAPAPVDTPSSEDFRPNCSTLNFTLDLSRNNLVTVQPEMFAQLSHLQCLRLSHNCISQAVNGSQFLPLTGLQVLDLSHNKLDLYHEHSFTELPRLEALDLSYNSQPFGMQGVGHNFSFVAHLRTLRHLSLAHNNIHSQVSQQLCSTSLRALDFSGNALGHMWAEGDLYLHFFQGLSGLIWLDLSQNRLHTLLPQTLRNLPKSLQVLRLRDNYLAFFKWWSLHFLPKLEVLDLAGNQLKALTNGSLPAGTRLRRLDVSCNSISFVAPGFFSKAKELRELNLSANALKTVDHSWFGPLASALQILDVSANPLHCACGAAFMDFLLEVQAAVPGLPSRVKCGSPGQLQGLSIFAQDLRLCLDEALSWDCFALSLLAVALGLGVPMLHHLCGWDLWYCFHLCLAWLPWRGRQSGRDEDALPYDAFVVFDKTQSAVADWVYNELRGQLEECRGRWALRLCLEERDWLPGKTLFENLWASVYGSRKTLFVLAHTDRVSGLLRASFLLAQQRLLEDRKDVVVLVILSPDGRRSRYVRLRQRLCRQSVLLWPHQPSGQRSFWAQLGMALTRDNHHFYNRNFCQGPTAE
Chain of Receptor-interacting serine/threonine-protein kinase 2 (Homo sapiens) (O43353 whole entry, looked up): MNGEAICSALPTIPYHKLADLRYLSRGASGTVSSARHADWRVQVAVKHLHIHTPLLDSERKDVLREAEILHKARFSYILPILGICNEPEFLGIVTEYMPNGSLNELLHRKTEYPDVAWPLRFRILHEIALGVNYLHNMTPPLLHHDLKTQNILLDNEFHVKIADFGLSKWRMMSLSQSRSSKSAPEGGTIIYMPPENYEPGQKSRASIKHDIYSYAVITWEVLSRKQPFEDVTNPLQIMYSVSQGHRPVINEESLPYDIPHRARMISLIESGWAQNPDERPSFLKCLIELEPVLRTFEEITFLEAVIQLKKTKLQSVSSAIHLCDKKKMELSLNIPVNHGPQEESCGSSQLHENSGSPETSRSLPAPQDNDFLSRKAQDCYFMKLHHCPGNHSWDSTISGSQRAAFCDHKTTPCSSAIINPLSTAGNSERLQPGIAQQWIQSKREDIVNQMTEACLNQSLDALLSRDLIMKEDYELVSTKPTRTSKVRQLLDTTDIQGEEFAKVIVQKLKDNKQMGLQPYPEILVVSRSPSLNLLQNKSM
Chain of (Lyso)-N-acylphosphatidylethanolamine lipase (Mus musculus) (Q8VD66 whole entry, looked up): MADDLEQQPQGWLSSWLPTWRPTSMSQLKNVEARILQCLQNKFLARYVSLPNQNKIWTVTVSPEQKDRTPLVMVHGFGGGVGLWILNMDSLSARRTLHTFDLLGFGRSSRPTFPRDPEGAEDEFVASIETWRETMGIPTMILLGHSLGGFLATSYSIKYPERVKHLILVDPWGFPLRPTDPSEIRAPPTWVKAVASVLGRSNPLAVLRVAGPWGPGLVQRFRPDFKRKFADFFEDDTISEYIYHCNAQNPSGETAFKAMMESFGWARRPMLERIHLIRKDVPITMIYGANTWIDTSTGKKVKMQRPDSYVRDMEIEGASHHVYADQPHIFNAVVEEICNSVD
Chain of Peroxisome proliferator-activated receptor gamma (Homo sapiens) + Nuclear receptor coactivator 3 (Homo sapiens) (P37231 whole entry, looked up): as the sequence (P37231 whole entry, looked up) above
Chain of Peroxisome proliferator-activated receptor gamma (Homo sapiens) + Nuclear receptor coactivator 3 (Homo sapiens) (Q9Y6Q9 whole entry, looked up): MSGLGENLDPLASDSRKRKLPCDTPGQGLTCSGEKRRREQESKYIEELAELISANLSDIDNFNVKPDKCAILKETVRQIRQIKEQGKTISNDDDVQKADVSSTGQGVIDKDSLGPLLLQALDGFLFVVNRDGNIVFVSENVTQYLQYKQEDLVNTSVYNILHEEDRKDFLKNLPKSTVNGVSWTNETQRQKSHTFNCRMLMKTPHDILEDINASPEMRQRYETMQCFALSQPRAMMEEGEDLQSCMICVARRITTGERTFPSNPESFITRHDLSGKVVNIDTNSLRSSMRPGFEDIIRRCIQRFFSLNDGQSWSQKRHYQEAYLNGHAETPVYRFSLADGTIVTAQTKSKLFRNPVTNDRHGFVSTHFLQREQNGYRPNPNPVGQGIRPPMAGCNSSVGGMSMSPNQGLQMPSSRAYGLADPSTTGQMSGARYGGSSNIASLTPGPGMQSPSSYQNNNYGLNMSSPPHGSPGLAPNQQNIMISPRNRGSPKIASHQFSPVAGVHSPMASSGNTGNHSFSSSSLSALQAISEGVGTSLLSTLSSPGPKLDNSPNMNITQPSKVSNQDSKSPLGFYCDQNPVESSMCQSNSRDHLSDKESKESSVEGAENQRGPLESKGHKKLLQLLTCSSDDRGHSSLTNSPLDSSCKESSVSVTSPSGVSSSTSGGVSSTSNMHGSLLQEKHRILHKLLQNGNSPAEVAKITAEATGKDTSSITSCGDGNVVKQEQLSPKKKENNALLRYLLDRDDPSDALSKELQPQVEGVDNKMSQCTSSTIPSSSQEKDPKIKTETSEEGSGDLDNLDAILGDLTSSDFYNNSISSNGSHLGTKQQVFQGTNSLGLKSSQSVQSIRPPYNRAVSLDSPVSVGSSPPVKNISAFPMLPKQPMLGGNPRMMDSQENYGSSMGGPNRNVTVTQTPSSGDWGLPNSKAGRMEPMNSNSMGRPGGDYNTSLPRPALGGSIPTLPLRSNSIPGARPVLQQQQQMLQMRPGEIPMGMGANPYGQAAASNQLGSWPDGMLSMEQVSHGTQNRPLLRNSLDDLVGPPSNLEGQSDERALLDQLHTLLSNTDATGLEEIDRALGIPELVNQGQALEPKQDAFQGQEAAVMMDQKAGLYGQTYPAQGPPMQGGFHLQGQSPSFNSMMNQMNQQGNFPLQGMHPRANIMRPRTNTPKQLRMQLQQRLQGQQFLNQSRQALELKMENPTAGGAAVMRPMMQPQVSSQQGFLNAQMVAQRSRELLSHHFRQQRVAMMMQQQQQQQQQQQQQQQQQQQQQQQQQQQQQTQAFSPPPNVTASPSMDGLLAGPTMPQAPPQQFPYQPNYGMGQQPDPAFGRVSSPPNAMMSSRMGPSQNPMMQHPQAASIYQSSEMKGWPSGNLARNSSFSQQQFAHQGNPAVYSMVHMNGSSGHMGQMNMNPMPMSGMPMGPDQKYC
Chain of Nuclear receptor subfamily 5 group A member 2 (Homo sapiens) (O00482 whole entry, looked up): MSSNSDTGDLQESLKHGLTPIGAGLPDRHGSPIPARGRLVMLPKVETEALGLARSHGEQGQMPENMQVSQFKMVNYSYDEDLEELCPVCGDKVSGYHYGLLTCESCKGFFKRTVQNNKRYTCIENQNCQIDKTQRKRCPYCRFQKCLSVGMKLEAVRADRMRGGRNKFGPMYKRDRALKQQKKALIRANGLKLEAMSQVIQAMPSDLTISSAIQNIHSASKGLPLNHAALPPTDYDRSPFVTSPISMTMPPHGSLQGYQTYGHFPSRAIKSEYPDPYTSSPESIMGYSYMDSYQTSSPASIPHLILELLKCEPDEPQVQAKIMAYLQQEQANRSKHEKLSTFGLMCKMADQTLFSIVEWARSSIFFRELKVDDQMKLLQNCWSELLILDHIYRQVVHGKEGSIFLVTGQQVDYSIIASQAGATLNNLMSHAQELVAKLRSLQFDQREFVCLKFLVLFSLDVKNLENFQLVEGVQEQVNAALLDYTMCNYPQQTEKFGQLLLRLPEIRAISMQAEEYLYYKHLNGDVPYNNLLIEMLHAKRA

Cc1nc(Cl)c2oc3ccccc3c2n1
inactive: inhibition [2] 20.8% | inhibition [3] 7.72%
active: inhibition [1] 39%

NC1=CC(=O)C(=O)c2cccnc21
active: inhibition [5] 35.9% | inhibition [6] 47.5% | inhibition [7] 45.5% | inhibition [11] 68.3% | activation [12] 45.1% | inhibition [14] 79.9%
inactive: inhibition [4] 24.5% | inhibition [8] 8.35% | inhibition [9] 6.36% | inhibition [10] 11.5% | inhibition [13] -160%

c1cnc(Nc2nc(-c3ccc4ccccc4c3)cs2)nc1
active: activation (% of control) [15] 208% | activation (% of control) [16] 139%
inactive: activation (% of control) [17] 105%

CCN(CC)c1ccc2oc(=O)c(C)nc2c1
inactive: inhibition [1] 4.42% | inhibition [2] 4.01% | activation [18] 7.05% | activation [19] 6.29% | activation [20] 3.97%

O=C(/C=C/c1ccc(N2CCOCC2)cc1)c1ccccc1
active: inhibition [2] 45.8% | inhibition [23] 29% | inhibition [24] 31.2%
inactive: inhibition [1] 21.1% | inhibition [21] 14.1% | inhibition [22] 15.4%

NNc1cccc(C=Cc2ccccc2)cc1=O
inactive: inhibition [13] -47.7%
active: inhibition [4] 47.8% | activation [12] 13.3% | inhibition [14] 33.8%

O=C1C=CC(=O)N1c1ccc(N2CCCCC2)cc1
inactive: inhibition [11] 17.5% | activation [12] 1.69% | inhibition [13] -8.48% | inhibition [14] 5.47%

Cc1cccc(COc2ccccc2/C=N/Nc2ccc([N+](=O)[O-])cc2)c1
inactive: inhibition [1] 16.9% | inhibition [25] 9.96% | inhibition [26] 20.3% | inhibition [27] 23.3% | inhibition [28] -1.39%
active: inhibition [2] 36.9% | inhibition [23] 44.2% | inhibition [24] 50.4%

CN(O)C(=S)c1ccccc1
active: inhibition [28] 97.2% | inhibition [31] 53% | inhibition [32] 62.5% | inhibition [33] 84.6%
inactive: inhibition [26] 5.28% | inhibition [27] 0.06% | inhibition [29] -14.5% | inhibition [30] -3.62% | inhibition [34] -6.65% | inhibition [35] -5.38% | activation [12] 0.55% | inhibition [13] -2.07% | inhibition [14] -6.13%
